The supplement of paper PMC8728848
This excerpt belongs to a sample that is enriched for the strongest signals.

Columns and labels:
Test in all cases: glycan array binding signal (z-score within array); higher = stronger binding
Details in all cases: glycan notation: IUPAC condensed, linker removed
Gal3S6S(b1-4)GlcNAc = target: Gal3S6S(b1-4)GlcNAc
Method in brief: (§1)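 Columns mapping to the same glycan were averaged after glycan names were converted to IUPAC-condensed notation. The data come from 3228 arrays in the Consortium for Functional Glycomics database, limited to those with an available protein sequence. Binding is reported as a within-array Z-score averaged across arrays of one protein sequence and across linkers.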

GalNAc(a1-3)GalNAc = target: GalNAc(a1-3)GalNAc
Method in brief: as §1

GalNAc(b1-4)Gal(b1-4)Glc = target: GalNAc(b1-4)Gal(b1-4)Glc
Method in brief: as §1

GalNAc3S(b1-4)GlcNAc = target: GalNAc3S(b1-4)GlcNAc
Method in brief: as §1

GalNAc3S(b1-4)GlcNAc3S = target: GalNAc3S(b1-4)GlcNAc3S
Method in brief: as §1

[1] = target: GalNAc3S(b1-4)[Fuc(a1-3)]GlcNAc
Method in brief: as §1

[2] = target: GlcNAc(a1-4)Gal(b1-4)GlcNAc(b1-3)Gal(b1-4)GlcNAc
Method in brief: as §1

[3] = target: GlcNAc(a1-4)Gal(b1-4)GlcNAc(b1-3)Gal(b1-4)[Fuc(a1-3)]GlcNAc(b1-3)Gal(b1-4)[Fuc(a1-3)]GlcNAc
Method in brief: as §1

[4] = target: GlcNAc(b1-2)Man(a1-3)[GlcNAc(b1-2)Man(a1-6)]Man(b1-4)GlcNAc(b1-4)GlcNAc
Method in brief: as §1

[5] = target: GlcNAc(b1-2)[GlcNAc(b1-4)]Man(a1-3)[GlcNAc(b1-2)Man(a1-6)]Man(b1-4)GlcNAc(b1-4)GlcNAc
Method in brief: as §1

GlcNAc(b1-3)Gal = target: GlcNAc(b1-3)Gal
Method in brief: as §1

[6] = target: GlcNAc(b1-3)Gal(b1-4)GlcNAc(b1-2)Man(a1-3)[GlcNAc(b1-3)Gal(b1-4)GlcNAc(b1-2)Man(a1-6)]Man(b1-4)GlcNAc(b1-4)[Fuc(a1-6)]GlcNAc
Method in brief: as §1

[7] = target: GlcNAc6S(b1-3)Gal(b1-4)GlcNAc
Method in brief: as §1

Kdn(a2-3)Gal(b1-3)GalNAc = target: Kdn(a2-3)Gal(b1-3)GalNAc
Method in brief: as §1

[8] = target: Man(a1-2)Man(a1-3)[Man(a1-2)Man(a1-6)]Man(a1-6)[Man(a1-3)[Man(a1-6)]Man(a1-6)]Man(b1-4)GlcNAc(b1-4)GlcNAc
Method in brief: as §1

[9] = target: Man(a1-2)Man(a1-3)[Man(a1-6)]Man(a1-6)[Man(a1-2)Man(a1-3)]Man(b1-4)GlcNAc(b1-4)GlcNAc
Method in brief: as §1

[10] = target: Man(a1-2)Man(a1-6)[Man(a1-3)]Man(a1-6)[Man(a1-2)Man(a1-2)Man(a1-3)]Man
Method in brief: as §1

[11] = target: Man(a1-2)Man(a1-6)[Man(a1-3)]Man(a1-6)[Man(a1-2)Man(a1-2)Man(a1-3)]Man(b1-4)GlcNAc(b1-4)GlcNAc
Method in brief: as §1

[12] = target: Man(a1-3)[Man(a1-6)]Man(a1-6)[Man(a1-2)Man(a1-3)]Man(b1-4)GlcNAc(b1-4)GlcNAc
Method in brief: as §1

[13] = target: Man(a1-3)[Man(a1-6)]Man(a1-6)[Man(a1-3)]Man(b1-4)GlcNAc(b1-4)GlcNAc
Method in brief: as §1

[14] = target: Man(a1-3)[Man(a1-6)]Man(b1-4)GlcNAc(b1-4)GlcNAc
Method in brief: as §1

[15] = target: Neu5Ac(a2-3)Gal(b1-3)GlcNAc(b1-3)Gal(b1-3)GlcNAc
Method in brief: as §1

[16] = target: Neu5Ac(a2-3)Gal(b1-3)[Fuc(a1-4)]GlcNAc
Method in brief: as §1

[17] = target: Neu5Ac(a2-3)Gal(b1-3)[Fuc(a1-4)]GlcNAc(b1-3)Gal(b1-4)[Fuc(a1-3)]GlcNAc
Method in brief: as §1

[18] = target: Neu5Ac(a2-3)Gal(b1-3)[Neu5Ac(a2-3)Gal(b1-4)]GlcNAc
Method in brief: as §1

[19] = target: Neu5Ac(a2-6)Gal(b1-4)GlcNAc(b1-2)Man(a1-3)[GlcNAc(b1-2)Man(a1-6)]Man(b1-4)GlcNAc(b1-4)GlcNAc
Method in brief: as §1

[20] = target: Neu5Ac(a2-6)Gal(b1-4)GlcNAc(b1-2)Man(a1-3)[Neu5Ac(a2-6)Gal(b1-4)GlcNAc(b1-2)Man(a1-6)]Man(b1-4)GlcNAc(b1-4)[Fuc(a1-6)]GlcNAc
Method in brief: as §1

[21] = target: Neu5Gc(a2-8)Neu5Gc(a2-3)Gal(b1-4)GlcNAc
Method in brief: as §1

[22] = target: Neu5Gc(a2-8)Neu5Gc(a2-3)Gal(b1-4)GlcNAc(b1-3)Gal(b1-4)GlcNAc
Method in brief: as §1

[23] = target: Neu5Gc(a2-8)Neu5Gc(a2-6)Gal(b1-4)GlcNAc
Method in brief: as §1

[24] = target: Neu5Gc(b2-6)Gal(b1-4)GlcNAc
Method in brief: as §1

B1: AMA (Arum maculatun) (protein)
chain: MAKLLLLLLLPAIVGLAVPRSAAAVGSNYMLSGETLNTDGRLTNGELTLIMQVDCNLVLYHGGWQSNTANNGRDCKLTLTDFGELVIKSGTGSTVWSSGSKQSMKGNYAAVVHPEGRLVIYGPSVFKINPSGAGLNGLPLRNIPLTNNMLFSGQVLYGDGTLSARNHKLVMQGDCNMVLYGGKYGWQSNTHGNGKYCFAMLTHKGELVIRDDDFKSVWSSKSSSKQGDYVFILQDDSLAIIYGPAVFSTGSKKMISMVTN
Question: What does the source list for B1?
Answer: glycan array binding signal (z-score) (Gal3S6S(b1-4)GlcNAc): -0.213; glycan array binding signal (z-score) (GalNAc(a1-3)GalNAc): -0.209; glycan array binding signal (z-score) (GalNAc(b1-4)Gal(b1-4)Glc): -0.203; glycan array binding signal (z-score) (GalNAc3S(b1-4)GlcNAc): -0.22; glycan array binding signal (z-score) (GalNAc3S(b1-4)GlcNAc3S): -0.217; glycan array binding signal (z-score) [1]: -0.216; glycan array binding signal (z-score) [2]: -0.205; glycan array binding signal (z-score) [3]: -0.201; glycan array binding signal (z-score) [4]: 6.01; glycan array binding signal (z-score) [5]: 7.69; glycan array binding signal (z-score) (GlcNAc(b1-3)Gal): -0.211; glycan array binding signal (z-score) [6]: 2.21; glycan array binding signal (z-score) [7]: -0.202; glycan array binding signal (z-score) (Kdn(a2-3)Gal(b1-3)GalNAc): -0.207; glycan array binding signal (z-score) [8]: 3.87; glycan array binding signal (z-score) [9]: 3.3; glycan array binding signal (z-score) [10]: -0.213; glycan array binding signal (z-score) [11]: 4.91; glycan array binding signal (z-score) [12]: 8.56; glycan array binding signal (z-score) [13]: 4.09; glycan array binding signal (z-score) [14]: 3.64; glycan array binding signal (z-score) [15]: -0.204; glycan array binding signal (z-score) [16]: -0.218; glycan array binding signal (z-score) [17]: -0.226; glycan array binding signal (z-score) [18]: 0.441; glycan array binding signal (z-score) [19]: 0.845; glycan array binding signal (z-score) [20]: 0.863; glycan array binding signal (z-score) [21]: -0.22; glycan array binding signal (z-score) [22]: -0.215; glycan array binding signal (z-score) [23]: -0.211; glycan array binding signal (z-score) [24]: -0.21
